Compound activity deposited in PubChem by Small Molecule Screening Facility, UW Madison.
RMI FANCM FP: inhibitors of human RMI core complex binding to FANCM MM2; AID 1159607; 70,000 compounds, 0.58% hits; Fluorescence polarization, RMI core complex with F-MM2 peptide; active compounds read low; FP signal (polarization) at 33 µM; in the data active means FP signal below about 40
* = called active by the depositor; ! = not confirmed by another sample. The entries come from a sample that favours hits as a whole.

SMILES	RMI FANCM FP
Cc1ccc(C)c(S(=O)(=O)Nc2ccccc2F)c1	73
Cc1cc(C(=O)Nc2nnc(-c3ccc(S(=O)(=O)N(C)C)cc3)o2)no1	64
c1csc(-c2ccn[nH]2)c1	55
O=C(CC1Nc2ccccc2NC1=O)Nc1ccccc1C(F)(F)F (stereo not drawn)	62
CC(C)(C)c1ccc(S(=O)(=O)NCc2ccco2)cc1	55
COc1ccc(-c2cc3nc(C)cc(C)n3n2)cc1OC	64
NC(=O)/C=C/c1ccco1	53
O=C(CSc1nc2sc3c(c2c(=O)n1-c1ccccc1)CCCCC3)Nc1ccccc1	71
CC(/C=C1\SC(=O)N(CC(=O)Nc2ccc(O)cc2)C1=O)=C\c1ccccc1	54
Cc1cccc(NC(=O)NCCS(=O)(=O)c2c(C)n(Cc3ccc(F)cc3)c3ccccc23)c1	57
Cc1nc2scc(C)n2c(=O)c1NC(=O)Cc1cccs1	46
Cc1cc(C(=O)N2CCN(C3c4ccccc4-c4ccccc43)CC2)c(C)o1	47
Cc1onc(-c2ccccc2Cl)c1C(=O)NCCSCc1ccco1	55
COC(=O)c1ccc2c(c1)C(=O)N(c1ccc([N+](=O)[O-])cc1)C2=O	66
COc1ccccc1NC(=O)Cn1nc2ccc(SC(C)(C)C)nn2c1=O	64
CCCN1CCCc2cc(CCNS(=O)(=O)c3ccc(Br)cc3)ccc21	139
Brc1ccc(-c2ccc(Br)s2)s1	63
COc1ccccc1-c1nnc(Nc2nc3ccc(F)cc3s2)o1	29*
CC(=O)Nc1cccc(NC(=O)C(=O)NC2CCCC2)c1	56
Cc1cc(-c2nnc(NC(=O)c3ccc([N+](=O)[O-])o3)o2)n(C)n1	71
CCN(c1ccccc1)S(=O)(=O)c1ccc(C(=O)N(CCCN(C)C)c2nc3cc4c(cc3s2)OCO4)cc1	135
CC1(C)COc2ccc(N)cc2NC1=O	37*
COCCN1CCCc2ccc(NS(=O)(=O)c3ccc(F)cc3F)cc21	18*
CC(=O)O[C@H]1C[C@@H]2CC[C@@H]3[C@H](CC[C@@]4(C)[C@H]3C[C@H]([N+]3(C)CCCCC3)[C@@H]4OC(C)=O)[C@@]2(C)C[C@@H]1N1CCCCC1	74
O=C(O)c1ccccc1Nc1ccccc1	55
SMILES	RMI FANCM FP
Cc1nnc(SCC(=O)Nc2ccc(S(N)(=O)=O)cc2)[nH]c1=O	62
CC(=O)Nc1ccc(OCCCNC(=O)c2c(-c3ccccc3)noc2C)cc1	63
CCOc1ccc(N2C(=O)S/C(=C\C=C\c3ccco3)C2=O)cc1	54
O=[N+]([O-])c1cnc(Sc2nnc(-c3ccc(Cl)cc3)o2)s1	55
CCN(Cc1ccccc1)C(=O)CCN1C(=O)/C(=C\c2ccco2)SC1=S	22*
COc1cc(CNc2cnc3cc(S(=O)(=O)N4CCCCC4)ccc3n2)cc(OC)c1	99
Cc1nn(-c2ccccc2)nc1CNS(=O)(=O)c1c(C)nn(C)c1C	60
COc1ccc2nc(-c3ccc(F)c(NC(=O)c4ccccc4C)c3)cn2n1	98
N#Cc1c(N)nc(SCC(=O)c2ccc(O)c(O)c2)c(C#N)c1-c1ccc(OCc2ccccc2)cc1	14*
N#C/C(=N/Nc1ccccc1Cl)S(=O)(=O)c1ccc(Cl)cc1	44
COc1cc2cc(CNc3ccc(C)cc3)c(=O)n(CC(=O)Nc3ccc(F)cc3F)c2cc1OC	9*
O=C(Cc1ccc([N+](=O)[O-])cc1)N/N=C\c1cn(-c2ccccc2)nc1-c1ccccc1	53
NNC(=O)CNC(=O)c1cccc(F)c1	57
Cn1c(CO)nc2ccccc21	62
CCOC(=O)c1c(NC(=O)c2ccc([N+](=O)[O-])o2)sc2c1CCN(CC)C2	66
CC(=O)OC1C([N+]2(C)CCCCC2)C[C@H]2C3CC[C@H]4C[C@H](OC(C)=O)C([N+]5(C)CCCCC5)CC4(C)[C@H]3CCC12C (stereo partly drawn)	-9*
NC(=O)C1Cc2ccccc2N1C(=O)Nc1cccs1 (stereo not drawn)	28*
O=S(=O)(NCc1ccccc1)N1CCCCC1	65
CCN(CC)c1ccc(/C=N\NC(=O)CCC2C(=O)NN=C2C)cc1 (stereo not drawn)	58
Cc1cccc2cc(CC3CC(c4ccccc4)=NN3C(=O)CCC(=O)O)c(Cl)nc12 (stereo not drawn)	55
CN(/N=C\c1cc(Cl)cc(Cl)c1O)c1ccc([N+](=O)[O-])cn1	44
O=c1oc2ccc(Cl)cc2cc1S(=O)(=O)c1ccc(Cl)c(Cl)c1	63
Nc1ncncc1-c1ccc(Cl)cc1	49
CCOC(=O)c1ccc(N=Cc2ccccn2)cc1	51
CCN1C(=O)C(C)(C)COc2ccc(NS(=O)(=O)CC(C)C)cc21	65
SMILES	RMI FANCM FP
CSc1ccccc1C(=O)Nc1cc(C)nn1-c1nc2c(cnn2-c2ccc(F)cc2)c(=O)[nH]1	64
Cc1[nH]c2ccccc2c1C(Nc1ccccn1)c1cccc([N+](=O)[O-])c1 (stereo not drawn)	25*!
N/C(=N/OC(=O)Nc1ccccc1)c1ccc(Oc2c(Cl)cncc2Cl)cc1	67
CC1CN(c2ncnc3c2cnn3CCNC(=O)c2cccc(C(F)(F)F)c2)CC(C)O1 (stereo not drawn)	63
CCOC(=O)c1ccc(NC(=S)NC(C)c2ccc3c(c2)OCCO3)cc1 (stereo not drawn)	63
COc1ccc(CC(=O)Nc2sc3c(c2-c2nc4ccccc4s2)CCN(C(C)C)C3)cc1	55
COc1cc2[nH]c3c(=O)n(CC(=O)NCCC4=CCCCC4)cnc3c2cc1OC	79
COc1cc(OC)cc(C(=O)NCC(c2ccsc2)N2CCCC2)c1 (stereo not drawn)	9*
Cn1c2c(c(=O)n(C)c1=O)C(c1cccc(F)c1)C1=C(CC(C)(C)CC1=O)N2 (stereo not drawn)	-8*
CCOc1ccc(-c2csc(N/N=C\c3ccc(OC)c(OC)c3)n2)cc1	16*
CC(C)(C)c1ccc(S(=O)(=O)NCc2ccc(C(=O)Nc3ccc4c(c3)OCO4)cc2)cc1	79
CC(C)N1CCc2c(sc(NC(=O)CN3C(=O)c4ccccc4C3=O)c2C(N)=O)C1	-4*
CCC(CC)C(=O)NCCn1ncc2c(=O)n(Cc3cccc(C)c3)cnc21	67
COCC(=O)N1CCCc2ccc(N)cc21	69
CN(C)CCN(C(=O)CCCS(=O)(=O)c1ccccc1)c1nc2ccc([N+](=O)[O-])cc2s1	59
O=C(Cc1csc(Nc2ccc(F)cc2)n1)NC1CCN(Cc2ccccc2)CC1	66
CCc1ccc(N2C(=O)C3N=NN(CC(=O)Nc4ccc(F)c(Cl)c4)C3C2=O)cc1 (stereo not drawn)	51
O=C1/C(=C\c2ccco2)SC(=S)N1CCS(=O)(=O)O	65
CCOC(=O)c1c(-c2ccccc2)oc2c1cc(NS(=O)(=O)c1ccc(C)cc1C)c1ccccc12	60
O=C(c1cccs1)N1CCc2ccc(NS(=O)(=O)c3cccc(F)c3)cc2C1	69
Cc1ccc2c(c1)Cc1c(nc(-c3ccccc3)nc1SCC(=O)Nc1cccc(C(=O)O)c1)O2	14*
COC(=O)c1sccc1N/C=C(\C#N)C(=O)c1ccco1	59
Cc1ccc(C)c(S(=O)(=O)N=C2C=C(SCC(=O)O)C(=O)c3ccccc32)c1	67
COc1ccc(NS(=O)(=O)c2ccc(NC(C)=O)cc2)cc1	55
Cc1cc(=O)[nH]c(-n2nc(C)cc2NC(=O)/C=C/c2ccc3c(c2)OCO3)n1	54
O=[N+]([O-])c1cccnc1Sc1nccc(-c2ccco2)n1	54
